Test results taken from the supplement of paper PMC8728848.
The sample as a whole holds a higher share of the strongest signals than the screen did.

Key:
Assay in all cases: glycan array binding signal (z-score within array); higher = stronger binding
Conditions in all cases: glycan notation: IUPAC condensed, linker removed
[1] = target: Fuc(a1-2)Gal(b1-3)GalNAc(b1-3)Gal(a1-4)Gal(b1-4)Glc
Method in brief: (§1)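 Glycan array binding is given as a within-array Z-score, which can be read as non-binding when negative. The arrays, 3228 of them, came from the Consortium for Functional Glycomics database and were retained only where the protein sequence was available. Z-scores were averaged across arrays of the same protein sequence at different concentrations or buffers and across linkers.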

[2] = target: Fuc(a1-2)Gal(b1-3)GlcNAc(b1-3)[Fuc(a1-3)[Gal(b1-4)]GlcNAc(b1-6)]Gal(b1-4)Glc
Method in brief: as §1

[3] = target: Fuc(a1-2)Gal(b1-3)[Fuc(a1-4)]GlcNAc(b1-2)Man(a1-3)[Fuc(a1-2)Gal(b1-3)[Fuc(a1-4)]GlcNAc(b1-2)Man(a1-6)]Man(b1-4)GlcNAc(b1-4)GlcNAc
Method in brief: as §1

[4] = target: Fuc(a1-2)Gal(b1-3)[Fuc(a1-4)]GlcNAc(b1-3)[Fuc(a1-3)[Gal(b1-4)]GlcNAc(b1-6)]Gal(b1-4)Glc
Method in brief: as §1

[5] = target: Fuc(a1-2)Gal(b1-4)[Fuc(a1-3)]GlcNAc(b1-2)[Fuc(a1-2)Gal(b1-4)[Fuc(a1-3)]GlcNAc(b1-4)]Man(a1-3)[Fuc(a1-2)Gal(b1-4)[Fuc(a1-3)]GlcNAc(b1-2)Man(a1-6)]Man(b1-4)GlcNAc(b1-4)GlcNAc
Method in brief: as §1

[6] = target: Fuc(a1-2)[GalNAc(a1-3)]Gal(b1-3)GlcNAc(b1-2)Man(a1-3)[Fuc(a1-2)[GalNAc(a1-3)]Gal(b1-3)GlcNAc(b1-2)Man(a1-6)]Man(b1-4)GlcNAc(b1-4)[Fuc(a1-6)]GlcNAc
Method in brief: as §1

[7] = target: Fuc(a1-2)[GalNAc(a1-3)]Gal(b1-3)GlcNAc(b1-3)GalNAc
Method in brief: as §1

[8] = target: Fuc(a1-2)[GalNAc(a1-3)]Gal(b1-4)GlcNAc(b1-3)Gal(b1-4)GlcNAc(b1-3)Gal(b1-4)GlcNAc
Method in brief: as §1

[9] = target: Gal(a1-3)Gal(b1-4)GlcNAc(b1-3)GalNAc
Method in brief: as §1

[10] = target: Gal(a1-3)Gal(b1-4)[Fuc(a1-3)]GlcNAc(b1-2)Man(a1-3)[Gal(a1-3)Gal(b1-4)[Fuc(a1-3)]GlcNAc(b1-2)Man(a1-6)]Man(b1-4)GlcNAc(b1-4)GlcNAc
Method in brief: as §1

[11] = target: Gal(a1-4)Gal(b1-4)GlcNAc(b1-3)Gal(b1-4)Glc
Method in brief: as §1

[12] = target: Gal(b1-2)Gal
Method in brief: as §1

[13] = target: Gal(b1-3)Gal(b1-4)GlcNAc
Method in brief: as §1

[14] = target: Gal(b1-3)GlcNAc(b1-3)Gal(b1-4)Glc
Method in brief: as §1

[15] = target: Gal(b1-3)GlcNAc(b1-3)Gal(b1-4)GlcNAc
Method in brief: as §1

[16] = target: Gal(b1-3)[Fuc(a1-4)]GlcNAc(b1-2)Man(a1-3)[Gal(b1-3)[Fuc(a1-4)]GlcNAc(b1-2)Man(a1-6)]Man(b1-4)GlcNAc(b1-4)GlcNAc
Method in brief: as §1

[17] = target: Gal(b1-3)[Neu5Ac(a2-6)]GalNAc
Method in brief: as §1

[18] = target: Gal(b1-4)GlcNAc
Method in brief: as §1

[19] = target: Gal(b1-4)GlcNAc(b1-2)Man(a1-3)[Gal(b1-4)GlcNAc(b1-2)Man(a1-6)]Man(b1-4)GlcNAc(b1-4)GlcNAc
Method in brief: as §1

[20] = target: Gal(b1-4)GlcNAc(b1-3)Gal(b1-4)Glc
Method in brief: as §1

[21] = target: Gal(b1-4)GlcNAc(b1-3)[GlcNAc(b1-6)]Gal(b1-4)GlcNAc
Method in brief: as §1

[22] = target: Gal(b1-4)GlcNAc(b1-6)Gal(b1-4)GlcNAc(b1-6)GalNAc
Method in brief: as §1

[23] = target: Gal3S(b1-3)GalNAc
Method in brief: as §1

[24] = target: GalNAc(b1-3)Gal(a1-4)Gal(b1-4)GlcNAc(b1-3)Gal(b1-4)Glc
Method in brief: as §1

[25] = target: GalNAc(b1-3)GalNAc
Method in brief: as §1

[26] = target: Glc(a1-4)Glc
Method in brief: as §1

[27] = target: GlcNAc(a1-4)Gal(b1-3)GlcNAc
Method in brief: as §1

[28] = target: GlcNAc(a1-4)Gal(b1-4)GlcNAc(b1-3)Gal(b1-4)GlcNAc
Method in brief: as §1

[29] = target: GlcNAc(a1-6)Gal(b1-4)GlcNAc
Method in brief: as §1

[30] = target: GlcNAc(b1-2)Man(a1-3)[GlcNAc(b1-2)Man(a1-6)]Man(b1-4)GlcNAc(b1-4)[Fuc(a1-6)]GlcNAc
Method in brief: as §1

[31] = target: GlcNAc(b1-3)Gal
Method in brief: as §1

[32] = target: GlcNAc(b1-3)Gal(b1-4)Glc
Method in brief: as §1

[33] = target: GlcNAc(b1-3)Gal(b1-4)GlcNAc
Method in brief: as §1

[34] = target: GlcNAc(b1-3)[GlcNAc(b1-6)]Gal(b1-4)GlcNAc
Method in brief: as §1

[35] = target: GlcNAc(b1-3)[GlcNAc(b1-6)]GlcNAc(b1-4)GlcNAc
Method in brief: as §1

[36] = target: GlcNAc3Prop(b1-4)GlcNAc
Method in brief: as §1

[37] = target: Neu5Ac(a2-3)Gal(b1-4)GlcNAc(b1-3)Gal
Method in brief: as §1

[38] = target: Neu5Ac(a2-3)Gal(b1-4)[Fuc(a1-3)]GlcNAc6S
Method in brief: as §1

[39] = target: Neu5Ac(a2-3)Gal6S(b1-4)GlcNAc
Method in brief: as §1

[40] = target: Neu5Ac(a2-3)Gal6S(b1-4)[Fuc(a1-3)]GlcNAc
Method in brief: as §1

[41] = target: Neu5Ac(a2-3)[GalNAc(b1-4)]Gal(b1-4)Glc
Method in brief: as §1

[42] = target: Neu5Ac(a2-3)[GalNAc(b1-4)]Gal(b1-4)GlcNAc
Method in brief: as §1

[43] = target: Neu5Ac(a2-6)Gal(b1-4)GlcNAc(b1-2)Man(a1-3)Man(b1-4)GlcNAc(b1-4)GlcNAc
Method in brief: as §1

[44] = target: Neu5Ac(a2-6)Gal(b1-4)GlcNAc(b1-2)Man(a1-6)Man(b1-4)GlcNAc(b1-4)GlcNAc
Method in brief: as §1

[45] = target: Neu5Ac(a2-8)Neu5Ac(a2-8)Neu5Ac
Method in brief: as §1

[46] = target: Neu5Ac(b1-6)GalNAc
Method in brief: as §1

B1: F17aG (Escherichia coli), Q99003 (protein)
chain: MTNFYKVFLAVFILVCCNISQAAVSFIGSTENDVGPSLGSYSRTHAMDNLPFVYDTRNKIGYQNANVWHISKGFCVGLDGKVDLPVVGSLDGQSIYGLTEEVGLLIWMGDTKYSRGTAMSGNSWENVFSGWCVGANTASTQGLSVRVTPVILKRNSSARYSVQKTSIGSIRMRPYNGSSAGSVQTTVNFSLNPFTLNDTVTSCRLLTPSAVNVSLAAISAGQLPSSGDEVVAGTTSLKLQCDAGVTVWATLTDATTPSNRSDILTLTGASTATGVGLRIYKNTDSTPLKFGPDSPVKGNENQWQLSTGTETSPSVRLYVKYVNTGEGINPGTVNGISTFTFSYQ
glycan array binding signal (z-score) [1]: -0.23
glycan array binding signal (z-score) [2]: -0.148
glycan array binding signal (z-score) [3]: -0.169
glycan array binding signal (z-score) [4]: -0.139
glycan array binding signal (z-score) [5]: -0.163
glycan array binding signal (z-score) [6]: -0.143
glycan array binding signal (z-score) [7]: -0.113
glycan array binding signal (z-score) [8]: 0.023
glycan array binding signal (z-score) [9]: -0.168
glycan array binding signal (z-score) [10]: -0.157
glycan array binding signal (z-score) [11]: -0.154
glycan array binding signal (z-score) [12]: -0.25
glycan array binding signal (z-score) [13]: -0.151
glycan array binding signal (z-score) [14]: -0.252
glycan array binding signal (z-score) [15]: -0.236
glycan array binding signal (z-score) [16]: -0.119
glycan array binding signal (z-score) [17]: -0.205
glycan array binding signal (z-score) [18]: -0.14
glycan array binding signal (z-score) [19]: -0.254
glycan array binding signal (z-score) [20]: -0.147
glycan array binding signal (z-score) [21]: 1.53
glycan array binding signal (z-score) [22]: -0.312
glycan array binding signal (z-score) [23]: -0.244
glycan array binding signal (z-score) [24]: -0.179
glycan array binding signal (z-score) [25]: 1.69
glycan array binding signal (z-score) [26]: -0.243
glycan array binding signal (z-score) [27]: -0.089
glycan array binding signal (z-score) [28]: -0.182
glycan array binding signal (z-score) [29]: -0.243
glycan array binding signal (z-score) [30]: -0.17
glycan array binding signal (z-score) [31]: 3.9
glycan array binding signal (z-score) [32]: 8.79
glycan array binding signal (z-score) [33]: 4.77
glycan array binding signal (z-score) [34]: 5.68
glycan array binding signal (z-score) [35]: 2.15
glycan array binding signal (z-score) [36]: 11.7
glycan array binding signal (z-score) [37]: -0.158
glycan array binding signal (z-score) [38]: 0.084
glycan array binding signal (z-score) [39]: -0.233
glycan array binding signal (z-score) [40]: -0.245
glycan array binding signal (z-score) [41]: 0.025
glycan array binding signal (z-score) [42]: -0.241
glycan array binding signal (z-score) [43]: -0.177
glycan array binding signal (z-score) [44]: -0.167
glycan array binding signal (z-score) [45]: -0.234
glycan array binding signal (z-score) [46]: -0.34
